Test results from the supplement of paper PMC10981050.
Several values for one entry are separate records, joined by “and”; a condition that tells them apart may be missing. Equal entries are not always repeated. Structures can show the parent of a compound that is named as a salt.

Legend:
Assay in all cases: cell viability relative to vehicle control; higher = less cytotoxic
Settings in all cases: 10 µM
K562 = system: K562
Procedure, shortened: (§1)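 After removal of identity-inconsistent compounds, the Selleck bioactive, kinase and epigenetic probe libraries were screened on CRISPR-edited mutant clones and isogenic wild-type clones of four leukaemia lines. Plates were 384-well, each well holding 2000 cells in 50 µL medium and receiving a single 10 µM acoustically dispensed dose. CellTiter-Glo luminescence was read 48 h later, after the supernatant was taken off. Genedata Screener was used to express viability as percent of the on-plate vehicle control.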

MARIMO = system: MARIMO
Procedure, shortened: as §1

MOLM14 = system: MOLM14
Procedure, shortened: as §1

OCI-AML2 = system: OCI-AML2
Procedure, shortened: as §1

| Structure (SMILES) | cell viability (K562; SRSF2 genotype: SRSF2 P95H/wt) | cell viability (K562; SRSF2 genotype: SRSF2 wt/wt) | cell viability (MARIMO; SRSF2 genotype: SRSF2 P95H/wt) | cell viability (MARIMO; SRSF2 genotype: SRSF2 wt/wt) | cell viability (MOLM14; SRSF2 genotype: SRSF2 P95H/wt) | cell viability (MOLM14; SRSF2 genotype: SRSF2 wt/wt) | cell viability (OCI-AML2; SRSF2 genotype: P95H/wt) | cell viability (OCI-AML2; SRSF2 genotype: wt/wt) |
| --- | --- | --- | --- | --- | --- | --- | --- | --- |
| C[C@H](C[C@H](O)[C@@H](O)C(C)(C)O)C1=C2C[C@H](O)[C@H]3[C@@]4(C)CCC(=O)C(C)(C)[C@@H]4CC[C@]3(C)[C@@]2(C)CC1 [Alisol A] | 85.4% and 85.1% | 89.8% | 86.9% | 79.1% | 98.4% | 96.2% | 84.9% | 83.5% |
| O=C[C@H](O)[C@@H](O)[C@H](O)CO [Xylose] | 95% and 93.8% | 96% | 90.4% | 96.1% | 91.8% | 95.2% | 103% | 88.2% |
| C[C@@H]1CC[C@@]2(OC1)O[C@H]1C[C@H]3[C@@H]4CC=C5C[C@@H](O[C@@H]6O[C@H](CO)[C@@H](O)[C@H](O)[C@H]6O[C@@H]6O[C@@H](C)[C@H](O)[C@@H](O)[C@H]6O)CC[C@]5(C)[C@H]4CC[C@]3(C)[C@@]1(O)[C@@H]2C [Polyphyllin VI] | 0.36% and 0.31% | 0.44% | 4.95% | 0.84% | 0.85% | 0.55% | 0.28% | 0.33% |
| C[C@]12C=CC(=O)C=C1CC[C@@H]1[C@@H]2C(=O)C[C@@]2(C)[C@H]1CC[C@]2(O)C(=O)CO [Prednisone (Adasone)] | 102% and 107% | 95.5% | 104% | 101% | 108% | 107% | 106% | 110% |
| COc1ccnc2[nH]cc(C(=O)C(=O)N3CCN(C(=O)c4ccccc4)C[C@H]3C)c12 | 93.7% and 90.7% | 84.5% | 90% | 99.2% | 95.6% | 90.3% | 82.2% | 86.4% |
| CC(=O)OCC=Cc1ccccc1 [Cinnamyl acetate] | 98.4% and 95.9% | 104% | 99.4% | 95.9% | 101% | 102% | 101% | 111% |
| O=C(/C=C/c1ccccc1)OCc1ccccc1 [Benzyl cinnamate] | 101% and 100% | 103% | 85.5% | 99.6% | 108% | 104% | 92.1% | 93.1% |
| C[C@@H]1O[C@@H](OC[C@H]2O[C@@H](Oc3cc(O)c4c(c3)O[C@H](c3ccc(O)c(O)c3)CC4=O)[C@H](O)[C@@H](O)[C@@H]2O)[C@H](O)[C@H](O)[C@H]1O [Eriocitrin] | 110% and 103% | 108% | 105% | 100% | 117% | 110% | 98.4% | 94.6% |
| COc1ccc(-c2oc3c(CC=C(C)C)c(O[C@@H]4O[C@H](CO)[C@@H](O)[C@H](O)[C@H]4O)cc(O)c3c(=O)c2O[C@@H]2O[C@@H](C)[C@H](O)[C@@H](O)[C@H]2O)cc1 [Icariin] | 94.5% and 104% | 98.7% | 98.7% | 110% | 108% | 104% | 105% | 112% |
| [Na+].[Na+].[Na+].[Na+].[Na+].[Na+].[O]=[W](=[O])([O-])[O-].[O]=[W](=[O])([O-])[O-].[O]=[W](=[O])([O-])[O-].[O]=[W](=[O])=[O].[O]=[W](=[O])=[O].[O]=[W](=[O])=[O].[O]=[W](=[O])=[O].[O]=[W](=[O])=[O].[O]=[W](=[O])=[O].[O]=[W](=[O])=[O].[O]=[W](=[O])=[O].[O]=[W](=[O])=[O] [SodiuM Metatungstate] | 103% and 109% | 106% | 121% | 106% | 103% | 109% | 88.9% | 93.5% |
| CC(C)NC[C@H](O)COc1ccc(CCOCC2CC2)cc1 [Levobetaxolol HCl] | 91.7% and 81.4% | 83% | 83% | 90.6% | 89.1% | 91.8% | 79.4% | 98.4% |
| Cc1cnc(Nc2ccc(F)cc2Cl)nc1-c1c[nH]c(C(=O)NC(CO)c2cccc(Cl)c2)c1 (stereo not given) | 60.8% and 83.2% | 72.9% | 44.9% | 46% | 58.5% | 48.1% | 47.4% | 47.7% |
| Cc1cc(OCCCS(C)(=O)=O)cc(C)c1-c1cccc(COc2ccc3c(c2)OC[C@H]3CC(=O)O)c1 | 92.7% and 94.6% | 91.3% | 93.2% | 104% | 94.3% | 98.2% | 85% | 101% |
| O=c1cc(-c2ccc(O)cc2)oc2cc(O)c(O)c(O)c12 [Scutellarein] | 92% and 86.2% | 95% | 102% | 91.3% | 107% | 103% | 102% | 97% |
| C=C1/C(=C\C=C2/CCC[C@]3(C)[C@@H]([C@H](C)CCCC(C)(C)O)CC[C@@H]23)C[C@@H](O)C[C@@H]1O [Calcitriol (Rocaltrol)] | 81.2% and 89.8% | 88.2% | 66.9% | 66.5% | 65.4% | 62.6% | 64.9% | 76.3% |
| CC[C@@]1(O)C(=O)OCc2c1cc1n(c2=O)Cc2cc3c(CN(C)C)c(O)ccc3nc2-1 [Topotecan HCl] | 15% and 25% | 12.9% | 5.05% | 3.35% | 0.55% | 0.35% | 3.3% | 8.46% |
| CC1(C)[C@@H](O)CC[C@]2(C)[C@H]3C(=O)C=C4[C@@H]5C[C@@](C)(C(=O)O)CC[C@]5(C)CC[C@@]4(C)[C@]3(C)CC[C@@H]12 [Enoxolone (Glycyrrhetin)] | 97.3% and 106% | 102% | 109% | 105% | 104% | 103% | 110% | 106% |
| Nc1ccccc1NC(=O)c1cnccn1 | 91.8% and 96% | 82.8% | 76.7% | 90.7% | 75.5% | 73.9% | 81.3% | 88.3% |
| COC(=O)c1cc(OC)c(OC)c(OC)c1 [Methyl EudesMate] | 103% and 105% | 100% | 97.6% | 109% | 108% | 106% | 102% | 110% |
| CNC(=O)[C@H](Cc1c[nH]c2ccccc12)NC(=O)[C@@H](CC(=O)NO)CC(C)C [Ilomastat (GM6001, Galardin)] | 101% and 105% | 95.8% | 95.7% | 97.5% | 88.2% | 97.8% | 113% | 112% |
